Screening data: PubChem, Broad Institute
aSyn 5UTR act = Activators via SNCA 5'UTR binding, MLPCN; actives 7.1% (n = 300,000); alpha-synuclein 5'UTR reporter, activators screen; activity score, % (tested at 7.5 µM), hits read low; in the data active means activity score below about -60%
* = called active by the depositor. Only a sample is shown.

SMILES	aSyn 5UTR act
CC(=O)NC(=S)Nc1ccc(NC(=O)COc2ccc(Cl)cc2Cl)cc1	-62*
COc1cc(C(=O)Nc2nc3ccccc3[nH]2)ccc1OC(F)F	-233*
Cc1ccc2nc3ccc(N4CCN(C)CC4)nn3c(=O)c2c1	-137*
COc1cccc(C2=CC(c3ccc(OC)c(OC)c3OC)n3nnnc3N2)c1 (stereo unspecified)	-67*
Cc1nc(NCc2ccco2)c2c(C)c(C)sc2n1	-177*
CC(=O)c1cc(C#N)c(SCc2ccccn2)nc1C	-114*
O=c1oc(-c2ccccc2)cc(Cl)c1Cl	-198*
Clc1ccc(OCc2nc(-c3ccncc3)no2)c(Cl)c1	-132*
C=CC[n+]1c(-c2ccc(Cl)cc2Cl)csc1Nc1ccc(NC(C)=O)cc1	94
COc1ccc(-c2cnn3c4c(c(C)nc23)CCN4C(C)C)cc1OC	-70*
CN(C)c1ccc(C(=O)c2ccc(N(C)C)c3ccccc23)cc1	89
S=C(Nc1ccc(Cl)c(Cl)c1)NC1CCCCC1	-75*
Cc1ccc(OCc2nnc(N)s2)cc1C	-62*
Cc1ccccc1OCC(=O)Nc1cccc(N(C)S(C)(=O)=O)c1	-62*
Clc1ccccc1Cn1nnc2c(N3CCOCC3)nc(C3CC3)nc21	55
CCN=c1scc(C)n1/N=C/c1ccsc1	-226*
Cc1cc(NC(=O)c2ccc(Cl)cc2Cl)no1	-185*
c1ccc(-c2ccc(OCCOCCn3cncn3)cc2)cc1	-175*
O=C(CSc1nccn1-c1ccccc1)c1ccc(Cl)cc1	-111*
CCN1CCN(c2ncnc3c2cnn3-c2ccccc2)CC1	-98*
[O-][n+]1ccccc1SC/C=C/c1ccccc1	-65*
Fc1cccc(Cl)c1CSc1nnc(-c2ccncc2)o1	-109*
O=c1nc2c(-c3cccc(Br)c3)n[nH]n2c2ccccc12	-176*
Cc1[nH]c2ccccc2c1C(=O)CSC(=S)N(C)C	-76*
O=C(NCc1cccs1)C(=O)c1c[nH]c2ccccc12	-123*
SMILES	aSyn 5UTR act
Cc1ccc(C(=O)COc2ncnc3cc(Cl)ccc23)cc1	-76*
CCOC(=O)Cc1csc(NC(=O)/C=C/c2ccccc2Cl)n1	-136*
Cc1ccc(NC(=O)C2C3CCCCC32)cc1[N+](=O)[O-] (stereo unspecified)	-99*
CCCSc1ccc2nc(-c3ccccc3)cn2c1	111
O=C(Nc1ccc(F)cc1)Nc1ccc2c(c1)CCC2	-120*
COc1ccc(/C(N)=N/OC(=O)CCC2CCCC2)cc1	-71*
Cc1cc2nc(N3CCN(C(=O)c4cccs4)CC3)sc2cc1C	-130*
Cc1ccc(C2NNC(=O)C2NC(=O)c2ccccc2)cc1 (stereo unspecified)	-111*
O=C(CSc1ncccn1)c1ccccc1Br	-64*
CC(=O)Nc1nc(-c2ccc3c(c2)OCO3)cs1	-130*
COc1ccc(/C=C/c2nc3ccccc3n2Cc2ccccc2OC)cc1	-153*
COc1ccc2oc(C(=O)OCC(=O)/C(C#N)=C(\C)N)c(C)c2c1	-81*
Cc1cc(C(=O)Nc2ccc(OCc3ccccc3)cc2)c(C)o1	-134*
COC(=O)c1ccc(CSc2nc(N)cc(N)n2)cc1	-66*
CCCC(=O)Nc1ccc(NC(=O)c2cccc(OC)c2)nc1	-160*
COC(c1ccccc1)c1nnc(CCC(=O)N(C)Cc2cccc(-n3cccn3)c2)o1 (stereo unspecified)	-72*
Cc1ccc(C2=NN(S(C)(=O)=O)C(c3cccs3)C2)cc1 (stereo unspecified)	-146*
Cc1[nH]n(C2=NCCS2)c(=O)c1N=Nc1cccc(C(F)(F)F)c1	67
O=C(Nc1ccc(OCc2ccccc2)cc1)c1cccs1	-158*
Cc1cc(OCC(=O)N(C)C2CCCCC2)cc(C)c1Cl	-68*
CC(=O)NC1Sc2ccccc2N=C1c1ccccc1 (stereo unspecified)	-181*
Cc1ccc(Nc2ccc(C(=O)O)cc2N)cc1	-107*
CCOC(=O)c1c(C)n(-c2ccc(C)cc2)c2ccc(OCC(O)CNCC3CCCO3)cc12 (stereo unspecified)	75
CCc1ccc(/C=N\NC(=O)c2ccc(Br)o2)s1	-167*
O=C(NCSc1ccccc1)c1ccccc1	-94*
SMILES	aSyn 5UTR act
O=C(c1ccc2c(Cl)c3c(nc2c1)CCCC3)N1CCC(N2CCCCC2)CC1	-89*
O=C(N/N=C/C(Br)=C/c1ccccc1)NC1CCCCC1	-85*
Cc1ccc(N=Nc2ccc(O)c3ncccc23)cc1C	74
CNc1oc(-c2ccc(Cl)cc2)nc1C#N	-173*
CC(=O)NCCOc1ccc2oc3ccccc3c2c1	-133*
O=C(Nc1ccc(N2CCCC2)c(Cl)c1)c1cccs1	-114*
CCc1c(C)nc2cc(-c3ccccc3)[nH]n2c1=O	-110*
Cc1cc(C(=O)N/N=C/c2ccccc2)c(C)o1	-70*
Cc1ccc(NCc2nc3ccccc3n2CCOc2ccccc2)cc1	-136*
Cc1cc(C)c2cc(C#N)c(N3CCCN(C(=S)NCCCN(C)C)CC3)nc2c1	96
Cc1cc(C(=O)Nc2ccc3[nH]ccc3c2)no1	-152*
CC1CCC(NC(=O)Cn2cc3c(n2)CCCC3)CC1 (stereo unspecified)	-157*
